Source: PubChem BioAssay (NCI)
About 83,000 compounds went through this panel and 20% of them were active in at least one assay; those are over-represented in the sample as a whole.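 In brief: 96-well plates, 48 h treatment, single concentration, percent growth endpoint.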 Calls of active or inactive are those of the source.

system: KM12 colon; experiment: NCI-60 one-dose screen, 48 h (100 = growth as untreated, 0 = no growth, -100 = all killed); conditions: 10 µM unless noted
Description: Growth inhibition of the KM12 human tumor cell line is measured as a screen for anti-cancer activity. Cells are grown in 96 well plates and exposed to the test compound for 48 hours. Compounds are tested at a single concentration, which is 10^-5 M for most compounds. The reported endpoint is percent growth (GI% or GIPRCNT), where numbers from 0 - 100% represent growth inhibition, and numbers from -100% - 0 represent cell death. For example, a value of 40 represents 60% growth inhibition. A value of 0 means no net growth occurred over the course of the experiment. A value of -40 indicates 40% of cells at the beginning of the experiment died by the end of the experiment. A value of -100 means all cells are dead at the end of the experiment.
NCI-60 Human Tumor Cell Lines Screen was performed using the standard one-dose NCI protocol, which is described in more detail at https://dtp.cancer.gov/discovery_development/nci-60/default.htm.
Compounds with GIPRCNT values below 10 were considered active. Activity score was based on GIPRCNT using the following formula: […]
Score is 0 for GIPRCNT values of 100 or above, 50 for GIPRCNT values of 0, and 100 for GIPRCNT values of -100.

| SMILES | growth |
| --- | --- |
| CCCCN1C=CCN(CCCC)C1 | 22.9% (inactive) |
| C[C@@H](Nc1ncnc2ccc(-c3cnc(N)nc3)cc12)c1ccc(F)cc1 | 98.7% (inactive) |
| O=C1/C=C/[C@@H](O)[C@@H]2C[C@@H](O)C[C@H]2/C=C/CCC[C@H](CCc2cccc3ccccc23)O1 | -37.9% (active) |
| Cc1cc2nc3c4ccc(Br)cc4n(CCN(C)C)c3nc2cc1C | 23.8% (inactive) |
| NC(=O)CSSCC(N)=O | 101% (inactive) |
| Nc1ccccc1NC(=O)c1ccc(-n2nc(-c3ccccc3)c3ccccc32)cc1 | 91.4% (inactive) |
| COc1cc(-c2cc(-c3ccc(N(C)C)cc3)nc(N3CCOCC3)c2C#N)cc(OC)c1OC | 28.3% (inactive) |
| Cc1nc2sccn2c1-c1cn2ccsc2n1 | 64.1% (inactive) |
| CC/C(=C\c1ccc(OC)cc1)C(=O)c1ccc(OC)cc1 | 96.3% (inactive) |
| COc1cc2nc(-c3ccc(C(F)(F)F)cc3)cc(OCCCN3CCOCC3)c2cc1OC | 27.5% (inactive) |
| Cc1ccc(-c2nc3ccccn3c2/C=C2/C(=O)Nc3cc(Cl)ccc32)cc1 | 31.9% (inactive) |
| O=C(/C=C(/C=C/c1csc2ccccc12)OB(F)F)/C=C/c1csc2ccccc12 | 37.7% (inactive) |
| O=C(C1CCC1)N1N=C(c2ccc(-n3ccc(C(F)(F)F)n3)cc2)CC1c1ccc[nH]1 (stereo not given) | 89.7% (inactive) |
| Cc1c(C)c([N+](=O)[O-])c(C)c([N+](=O)[O-])c1C | 108% (inactive) |
| CC1(C)CC(=O)C2=C(C1)N(c1ccc(F)cc1F)C(N)=C(C#N)C2c1cc(Br)ccc1F (stereo not given) | 88.7% (inactive) |
| O=C1c2c(c3c4cccc(F)c4[nH]c3c3ccc4ccccc4c23)C(=O)N1O | 25.4% (inactive) |
| C#CCNC(=O)[C@H](Cc1ccccc1)NC(=O)[C@]12CC[C@@H](C(=C)C)[C@@H]1[C@H]1CC[C@@H]3[C@@]4(C)CCC(=O)C(C)(C)[C@@H]4CC[C@@]3(C)[C@]1(C)CC2 | 61.5% (inactive) |
| CCOC(=O)c1nc2c3ccccc3ccn2c1C(=O)OCC | 100% (inactive) |
| N=C1C(c2nc3ccccc3s2)=C(O)CN1c1cc(Cl)cc(Cl)c1 | 64.7% (inactive) |
| COc1ccc(/C=C2\Oc3cc(OCCCN4CCCCC4)ccc3C2=O)cc1OC | 93.6% (inactive) |

| SMILES | growth |
| --- | --- |
| COc1ccc(C(=O)c2nc3ccccc3n2CC(=O)c2ccc(Cl)cc2)cc1 | 28.4% (inactive) |
| CCCCCN1C=C/C(=C\C(=O)n2ccc3ccccc32)c2ccccc21 | 89.2% (inactive) |
| COc1ccc(NC(=O)c2cc(NCc3cc(O)ccc3O)ccc2O)cc1 | 88.3% (inactive) |
| COc1cc(/C(C)=C(\c2ccc(Cl)cc2)c2ccc(OCCN3CCCC3)cc2)ccc1F | 36.7% (inactive) |
| Nc1c(C(=O)Nc2ccnc3ccccc23)sc2nc3c(cc12)CN(Cc1ccccc1)CC3 | 79.7% (inactive) |
| Cc1cc2c(c(C)c1Cl)C(=O)/C(=C/c1ccc(O)c(O)c1)O2 | 109% (inactive) |
| Cc1nnc2c(Cc3ccccc3)nc3ccccc3n12 | 97.5% (inactive) |
| COc1cc(NC(C)CCCNC(=O)CCC(=O)NCCCNCCCCCCCCCCNCCCNC(=O)CCC(=O)NCCCC(C)Nc2cc(OC)cc3cccnc23)c2ncccc2c1 (stereo not given) | 89.2% [8 µM] (inactive) |
| COc1cc2nc(-c3ccc(C(F)(F)F)cc3)cc(OCCN3CCCCC3)c2cc1OC | 80.3% (inactive) |
| CC1=C(C(=O)/C=C/c2ccc(N(C)C)cc2)C(c2ccccc2)NC(=S)N1 (stereo not given) | 101% (inactive) |
| CC(=O)N1c2ccccc2NC2=C(C(=O)NC2(C)C)C1c1ccco1 (stereo not given) | 51.2% (inactive) |
| COc1cc(NC(C)CCCNC(=O)CCC(=O)NCCCNCCCCCCCCNCCCNC(=O)CCC(=O)NCCCC(C)Nc2cc(OC)cc3cccnc23)c2ncccc2c1 (stereo not given) | 82.1% (inactive) |
| COc1cc2c(cc1OC)C(=O)/C(=C/c1cc(C)c(O)c(C)c1)S2 | 26.2% (inactive) |
| CCN(CC)CC[n+]1cc2cc(OC)c(OC)cc2c2ccc3cc4c(cc3c21)OCO4 | -82.2% (active) |
| Cc1ccc(C(=O)/C(=C\c2ccc([N+](=O)[O-])cc2)S(=O)Cc2ccc(Cl)cc2)cc1 (stereo not given) | 46.6% (inactive) |
| COc1ccc(C(=O)C2C(C#N)C(C#N)C3C=Cc4ccccc4N32)cc1 (stereo not given) | 6.36% (active) |
| CN[C@@H](C)C(=O)N[C@H]1CCS[C@H]2CC(C)(C)[C@@H](C(=O)N[C@H]3c4ccccc4C[C@H]3OCC#CC#CCO[C@@H]3Cc4ccccc4[C@@H]3NC(=O)[C@H]3N4C(=O)[C@@H](NC(=O)[C@H](C)NC)CCS[C@H]4CC3(C)C)N2C1=O | 110% (inactive) |
| CC(Sc1nc2sc3c(c2c(=O)n1-c1ccc(Cl)cc1)CCCC3)C(=O)Nc1nc(-c2ccc(Br)cc2)cs1 (stereo not given) | 104% (inactive) |
| CCN(c1ccccc1)S(=O)(=O)c1cc([N+](=O)[O-])ccc1Cl | 54.1% (inactive) |
| C[C@H]1[C@H](C)CC[C@]2(C(=O)NCC#CCN3CCN(C)CC3)CC[C@]3(C)C(=CC[C@@H]4[C@@]5(C)Cc6c([nH]c7ccccc67)C(C)(C)[C@@H]5CC[C@]43C)[C@H]12 | 75.2% (inactive) |
